The text below walks through data of PubChem BioAssay (Tox21).

“And” between values parts separate entries of the source, which are not always exact repeats. Equal entries are not always repeated. Some compounds were tested as several samples or in several runs, with calls that do not always agree. The source made the active and inactive calls. Unless noted, calls come from the whole dose curve; as a rule, active = well fitted curve in the direction sought with a large enough effect in the repeat runs; inconclusive = weak or mixed curves; inactive = no such curve, though single readings can be large; an effect the other way counts as inactive or inconclusive.

Assay [1] is described as follows: qHTS assay to identify small molecule antagonists of the thyroid receptor (TR) signaling pathway - cell viability counter screen (AID 743064). Note: nearly all actives have a fitted effect of over 50% in size. In outline:
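GH3.TRE-Luc cells, 4 h pre-plating; cpd + T3 1 nM final; 37 °C 23.5 h; CellTiter-Fluor 30 min; fluorescence read.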
(In general: In qHTS, concentration-response curves come from the screen itself.)

A short description of assay [2]: qHTS assay to identify small molecule antagonists of the thyroid receptor (TR) signaling pathway (AID 743065). Note: series mostly up to about 70 µM; nearly all actives have a fitted effect of over 55% in size. In outline:
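GH3.TRE-Luc rat pituitary cells (two TREs driving luciferase) were dosed with compound, then stimulated with 1 nM T3 (final) for 23.5 h at 37 C. ONE-Glo luminescence was the read-out, with CellTiter-Fluor fluorescence as the cytotoxicity counter-screen.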

In assay [3] the test system is thyroid hormone receptor (rat, GH3 cells). As to the kind of experiment: qHTS assay to identify small molecule agonists of the thyroid receptor (TR) signaling pathway (AID 743066; calls by dose curve).
The target in assay [4] is Estrogen receptor (Homo sapiens) (UniProt P03372). The experiment in a line: qHTS assay to identify small molecule antagonists of the estrogen receptor alpha (ER-alpha) signaling pathway (AID 743069; active = well fitted curve in the direction sought with a large enough effect in the signal ratio in the repeat runs, not every such curve was filed as active; inconclusive = weak or mixed curves, or effect the other way; inactive = no such curve, though single readings can be large or run the other way; the % refers to the signal ratio). In outline:
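HEK293 ER-alpha-UAS-bla GripTite cells, held overnight in 2% charcoal-stripped FBS, 5,000 cells/well, preincubated 4 h, then compound plus 17beta-estradiol for 18 h at 37C. Beta-lactamase read by LiveBLAzer B/G FRET substrate, 2 h at room temperature.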

Assay [5] is described as follows: qHTS assay to identify small molecule antagonists of the estrogen receptor alpha (ER-alpha) signaling pathway - cell viability counter screen (AID 743074; calls by dose curve;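 note: HEK293 cells carrying ER-alpha-UAS-bla reporter stimulated with 17beta-estradiol; nearly all actives have a fitted effect of over 45% in size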).
The target in assay [6] is Estrogen receptor (Homo sapiens) (UniProt P03372). As to the kind of experiment: qHTS assay to identify small molecule agonists of the estrogen receptor alpha (ER-alpha) signaling pathway (AID 743075; calls by dose curve; note: potency is the fitted concentration of half-maximal effect).
Assay [7] shares this target. As to the kind of experiment: qHTS assay to identify small molecule agonists of the estrogen receptor alpha (ER-alpha) signaling pathway using the BG1 cell line (AID 743079). Note: nearly all actives have a fitted effect of over 20% in size. Note: potency is the fitted concentration of half-maximal effect.
Assay [8] can be described thus: qHTS assay to identify small molecule antagonists of the estrogen receptor alpha (ER-alpha) signaling pathway using the BG1 cell line (AID 743080; calls by dose curve;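 note: BG1 cells stimulated with 17beta-estradiol alongside compound; series mostly up to about 70 µM; nearly all actives have a fitted effect of over 25% in size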). Put shortly:
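BG1-Luc-4E2 cells (endogenous full-length ER-alpha, 4xERE luciferase) hormone-starved 5 days in charcoal-stripped FBS, plated 4,000/well for 24 h, then compound plus 17beta-estradiol for 21.5 h at 37 C; ONE-Glo luminescence read.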

Assay [9] is described as follows: qHTS assay to identify small molecule antagonists of the estrogen receptor alpha (ER-alpha) signaling pathway using the BG1 cell line - cell viability counter screen (AID 743081).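 Note: compound given together with 17beta-estradiol as the ER stimulus; series mostly up to about 70 µM; nearly all actives have a fitted effect of over 45% in size.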
The target in assay [10] is Aromatase (Homo sapiens) (UniProt P11511). As to the kind of experiment: qHTS assay to identify aromatase inhibitors (AID 743083). Note: series mostly up to about 70 µM; nearly all actives have a fitted effect of over 55% in size.
% is set by controls: 0 for no effect and ±100 for the full control effect.

Chain of Aromatase (Homo sapiens) (P11511 whole entry, looked up): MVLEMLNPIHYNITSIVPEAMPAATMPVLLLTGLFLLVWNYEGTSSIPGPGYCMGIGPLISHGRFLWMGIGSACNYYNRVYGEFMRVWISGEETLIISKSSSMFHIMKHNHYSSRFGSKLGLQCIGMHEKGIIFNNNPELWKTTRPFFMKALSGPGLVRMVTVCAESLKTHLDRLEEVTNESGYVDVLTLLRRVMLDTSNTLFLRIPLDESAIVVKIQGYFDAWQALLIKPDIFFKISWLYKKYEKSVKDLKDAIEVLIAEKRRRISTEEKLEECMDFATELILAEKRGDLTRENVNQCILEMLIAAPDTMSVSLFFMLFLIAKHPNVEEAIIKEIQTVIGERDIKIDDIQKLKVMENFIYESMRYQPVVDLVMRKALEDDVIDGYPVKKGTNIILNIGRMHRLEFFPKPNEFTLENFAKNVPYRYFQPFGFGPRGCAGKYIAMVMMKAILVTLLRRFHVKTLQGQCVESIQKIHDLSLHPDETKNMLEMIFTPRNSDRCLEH
Chain of Estrogen receptor (Homo sapiens) (P03372 whole entry, looked up): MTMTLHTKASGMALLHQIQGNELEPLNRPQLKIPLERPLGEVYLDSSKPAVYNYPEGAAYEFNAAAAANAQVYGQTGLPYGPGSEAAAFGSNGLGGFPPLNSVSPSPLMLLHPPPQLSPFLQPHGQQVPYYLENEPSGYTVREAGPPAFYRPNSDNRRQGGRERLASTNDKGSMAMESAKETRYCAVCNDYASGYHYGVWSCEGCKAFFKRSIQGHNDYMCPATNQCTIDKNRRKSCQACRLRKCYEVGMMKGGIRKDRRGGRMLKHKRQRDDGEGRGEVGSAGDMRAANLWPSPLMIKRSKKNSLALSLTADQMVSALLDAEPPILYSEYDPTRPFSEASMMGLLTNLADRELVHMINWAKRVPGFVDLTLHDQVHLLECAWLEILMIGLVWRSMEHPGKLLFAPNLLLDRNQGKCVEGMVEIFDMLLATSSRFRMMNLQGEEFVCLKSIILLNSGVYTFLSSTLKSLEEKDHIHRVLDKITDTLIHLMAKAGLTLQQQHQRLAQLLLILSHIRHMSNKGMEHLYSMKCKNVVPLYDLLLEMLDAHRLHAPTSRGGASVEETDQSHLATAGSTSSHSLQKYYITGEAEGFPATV

Consider `CC1C=[C-]C=C1.[C-]#[O+].[C-]#[O+].[C-]#[O+].[Mn]`, for which the Potency entry in assay [1], in assay [2], in assay [4], in [5], in assay [6] and in assay [7] was “inactive” each time. Further, the Potency entry in [8] and in assay [10] was “inactive” each time. In addition, the result in [3] and in assay [9] was inactive.
Turning to `Cc1ccc(N)cc1Cl`, the Potency result in assay [1], in assay [2], in assay [4], in assay [5], in [6] and in [7] was “inactive” in each case. Further, the Potency result in [8] and in assay [10] was “inactive” in each case. Further, the outcome in assay [3] and in assay [9] was inactive.
With `CCOC(=O)c1ccccc1C(=O)OCC`, the Potency result in assay [1], in assay [2], in assay [4], in [5], in [6] and in [7] was “inactive” in each case. For the same molecule, the Potency result in assay [8] and in assay [10] was “inactive” throughout. The molecule was called inactive in assay [3] and in assay [9].
For `NCCc1ccc(O)cc1`, the Potency entry in assay [1], in assay [2], in assay [4], in [5], in assay [6] and in assay [8] was “inactive” throughout. For the same molecule, in assay [10], the Potency entry was “inactive”. Besides, the outcome in [3] and in [9] was inactive. Besides, the Potency result in [7] was “inactive and 68 µM (active)”.
`COP(N)(=O)SC` (centres undefined): the Potency entry in assay [1], in assay [2], in assay [4], in assay [5], in [6] and in assay [7] was “inactive” throughout. In addition, the Potency result in [8] and in assay [10] was “inactive” throughout. The result in [3] and in [9] was inactive.
Turning to `COC(=O)c1ccccc1C(=O)OC`, the Potency entry in [1], in assay [2], in assay [4], in [5], in assay [6] and in [7] was “inactive” in each case. Further, the Potency result in assay [8] and in assay [10] was “inactive” each time. Also, the outcome in assay [3] and in [9] was inactive.
As for `O=[N+]([O-])c1ccc([As](=O)(O)O)cc1`, the Potency result in assay [1], in assay [2], in assay [4], in [5], in assay [6] and in assay [7] was “inactive” in each case. In addition, the Potency entry in assay [8] and in [10] was “inactive” throughout. Also, the molecule was called inactive in assay [3] and in assay [9].
In the case of `CCCCOC(=O)c1ccccc1C(=O)OCCCC`, the Potency result in assay [1], in [2], in assay [4], in [5], in [6] and in assay [8] was “inactive” each time. In [10], the Potency entry was “inactive”. In addition, the molecule was classed as inactive in assay [3] and in assay [9]. In addition, in assay [7], the Potency was 77 µM (active) and inactive.
Take `O=C(NC(=O)c1c(F)cccc1F)Nc1cc(Cl)c(OC(F)(F)C(F)C(F)(F)F)cc1Cl` (centres undefined): the Potency result in [1], in assay [2], in assay [4], in assay [5], in assay [6] and in assay [7] was “inactive” in each case. Moreover, the Potency result in assay [8] and in [10] was “inactive” throughout. Moreover, the outcome in assay [3] and in [9] was inactive.
For `CCC12COCN1COC2`, the Potency entry in assay [1], in [2], in [4], in assay [5], in assay [6] and in assay [7] was “inactive” throughout. For the same molecule, the Potency entry in [8] and in assay [10] was “inactive” in each case. The result in [3] and in assay [9] was inactive.
For `CCOP(=S)(OCC)Oc1cnc2ccccc2n1`, the Potency result in assay [1], in assay [2], in [4], in assay [5], in [8] and in [10] was “inactive” in each case. Moreover, the outcome in [3] and in assay [9] was inactive. The Potency result in [6] was “inactive and 17.4 µM [inconclusive] (active)”; in assay [7], “inactive and 15.4 µM (active)”.
Turning to `Nc1c(Cl)c(Cl)nc(C(=O)O)c1Cl`, the Potency result in assay [1], in [2], in assay [4], in assay [5], in assay [6] and in assay [7] was “inactive” in each case. Further, the Potency entry in [8] and in [10] was “inactive” each time. For the same molecule, the result in assay [3] and in [9] was inactive.
On to `CCCN(CCC)N=O`, for which the Potency entry in assay [1], in assay [2], in assay [4], in [5], in assay [6] and in assay [7] was “inactive” throughout. Moreover, the Potency entry in assay [8] and in assay [10] was “inactive” in each case. The result in assay [3] and in assay [9] was inactive.
As for `CCN(CC)c1ccccc1`, the Potency result in [1], in assay [2], in assay [4], in [5], in [6] and in [7] was “inactive” each time. Further, the Potency result in [8] and in assay [10] was “inactive” each time. For the same molecule, the molecule was classed as inactive in assay [3] and in [9].
With `CCOP(=S)(OCC)SCCSCC`, the Potency entry in assay [1], in assay [2], in [5] and in assay [10] was “inactive” each time. The outcome in assay [3] and in assay [9] was inactive.
As for `CC(=O)C=C(C)C`, the Potency entry in assay [1], in [2], in assay [4], in assay [5], in assay [6] and in [7] was “inactive” in each case. In addition, the Potency result in assay [8] and in assay [10] was “inactive” in each case. Besides, the outcome in assay [3] and in assay [9] was inactive.
For `Cc1cc(Cl)ccc1O`, the Potency result in [1], in assay [2], in assay [5] and in assay [10] was “inactive” each time. The outcome in [3] and in assay [9] was inactive.
On to `Cc1ccc([N+](=O)[O-])cc1C`, for which the Potency result in assay [1], in assay [2], in assay [4], in [5], in assay [6] and in assay [7] was “inactive” throughout. Besides, the Potency result in assay [8] and in assay [10] was “inactive” throughout. The molecule was classed as inactive in assay [3] and in assay [9].
As to `OC(O)C(Cl)(Cl)Cl`, the Potency entry in assay [1], in [2], in assay [5] and in assay [10] was “inactive” each time. Moreover, the call in assay [3] and in assay [9] was inactive.
Regarding `CCCCCCCCCCCC#N`, the Potency result in [1], in [2], in assay [5] and in assay [10] was “inactive” throughout. Besides, the result in assay [3] and in assay [9] was inactive.
Regarding `CCCCCOC(=O)c1ccccc1C(=O)OCCCCC`, the Potency result in assay [1], in assay [2], in [4], in assay [5], in [6] and in [7] was “inactive” each time. For the same molecule, the Potency result in assay [8] and in [10] was “inactive” throughout. Moreover, the molecule was called inactive in assay [3] and in assay [9].
With `CC(C#N)CCC#N` (centres undefined), the Potency result in assay [1], in assay [2], in assay [4], in [5], in assay [6] and in assay [7] was “inactive” throughout. The Potency entry in assay [8] and in [10] was “inactive” throughout. The molecule was called inactive in [3] and in [9].
For the molecule `ClCCBr`, the Potency entry in assay [1], in assay [2], in [4], in assay [5], in [6] and in assay [7] was “inactive” in each case. In addition, the Potency entry in assay [8] and in [10] was “inactive” each time. The result in [3] and in [9] was inactive.
In the case of `C=C(C)CCl`, the activity change, negative = cytotoxic in assay [1] is -10.5% [at 8.44 µM] (inactive). For the same molecule, the Potency result in assay [2], in [4], in assay [5], in [6], in [7] and in [8] was “inactive” in each case. The Potency result in [10] was “inactive”. Besides, the call in assay [3] and in assay [9] was inactive.
